Active and inactive are the calls of the source. Unless noted, no stated cut-off is given here; in the data, active means inhibition above about 80%; inactive means the rest.
Assays:
[1] = viability loss with induced miR-34 in A549 – imaging, A549 dox-inducible miR-34, nuclei and caspase counts, primary screen (AID 1347080;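 active means compounds whose cell count with miR-34 switched on is under 0.7 times the count with it off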); conditions: A549 miR-34 inducible, Hoechst nuclei count, 48 h
[2] = MELAS cybrid and Rieske KO viability enhancers – cell-based, MELAS cybrids, Rieske KO mouse fibroblasts, CellTiter-Glo, primary screen (AID 1508586;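 active means mean z-score across replicates of 1.96 or higher in either the MELAS or the Rieske mutant cell line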;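 further: z relative to plate mean and SD of compound and empty wells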); conditions: low glucose
[3] = growth inhibition, single agent or in combination, cell-based, chromothripsis tumors, cisplatin or BGB combos (AID 1671449); conditions: LFS_MB_P medulloblastoma cells;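 further: cells exposed for 96 hours; 0% = vehicle DMSO and 100% = killing by high DMSO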
[4] = growth inhibition, single agent and combos, cell-based, chromothripsis tumors, cisplatin or BGB combos (AID 1671450); conditions: HDN33 neuroblastoma cells, stronger effect = higher value;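 further: cells exposed to compound for four days; 0% = vehicle DMSO and 100% = cell killing by high DMSO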
[5] = growth inhibition, single agents and combos, ICB984, cell-based, cisplatin or BGB combos, synergistic combos for chromothripsis tumors (AID 1671451; call rule not given here;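 further: cells exposed for 96 hours before readout; 0% = vehicle DMSO and 100% = killing by high DMSO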); conditions: ICB984 medulloblastoma cells, drug combinations, stronger effect = higher value
[6] = growth inhibition, single agents and combos, LFS_MB_1R, cell-based, cisplatin or BGB combos, synergistic combos for chromothripsis tumors (AID 1671452); conditions: LFS_MB_1R medulloblastoma cells, stronger effect = higher value;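 further: cells exposed for 96 hours before readout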
[7] = growth inhibition, single agents and combos, HTB85, cell-based, BGB or cisplatin IC20 combos, synergistic combos for chromothripsis tumors (AID 1671453); conditions: HTB85 osteosarcoma cells, drug combinations, stronger effect = higher value;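 further: cells exposed for 96 hours before readout; 0% = vehicle DMSO and 100% = high DMSO killing control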
[8] = growth inhibition, single agents and combos, CRL2098, cell-based, BGB or cisplatin IC20 combos, synergistic combos for chromothripsis tumors (AID 1671454); conditions: CRL2098 osteosarcoma cells, drug combinations, stronger effect = higher value;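 further: cells exposed for 96 h before readout; 0% = vehicle DMSO and 100% = killing by high DMSO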
[9] = growth inhibition, single agents and combos, HD-MB03, cell-based, BGB or cisplatin IC20 combos, synergistic combos for chromothripsis tumors (AID 1671455; in the data active means inhibition above about 83%;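 further: 0% = vehicle DMSO and 100% = high DMSO as cytotoxic control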); conditions: HD-MB03 medulloblastoma cells, stronger effect = higher value
[10] = growth inhibition, single agents and combos, UWB1.289, cell-based, BGB or cisplatin combos, synergistic combos for chromothripsis tumors (AID 1671456); conditions: UWB1.289 ovarian carcinoma cells, stronger effect = higher value;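 further: cells exposed to compound for four days; 0% = vehicle DMSO and 100% = killing by high DMSO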
[11] = growth inhibition, single agents and combos, LFS_MB_2R, cell-based, cisplatin combos, synergistic combos for chromothripsis tumors (AID 1671457); conditions: LFS_MB_2R medulloblastoma cells, stronger effect = higher value;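 further: cells exposed to compound for four days before readout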
[12] = growth inhibition, MDA-MB-436, cell-based, BGB or cisplatin combos, synergistic combos for chromothripsis tumors (AID 1671458; call rule not given here;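 further: cells exposed for 96 hours; 0% = vehicle DMSO and 100% = killing by high DMSO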); conditions: MDA-MB-436 breast carcinoma growth inhibition, drug combinations, stronger effect = higher value
[13] = UWB1.289_BRCA1 ovarian cancer growth, cell-based, BGB or cisplatin combinations (AID 1671459); conditions: UWB1.289 BRCA1 ovarian carcinoma, drug combinations, stronger effect = higher value
[14] = drug combination toxicity in non-malignant astrocytes – cell-based, BGB or cisplatin IC20 combos, cytotoxicity control for chromothriptic childhood tumor combination screen (AID 1671460); conditions: Human astrocytes, viability inhibition, drug combinations, at 0.5 µM, stronger effect = higher value;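 further: cells exposed to compounds for 96 hours before viability readout; 0% = vehicle and 100% = killing control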
[15] = BT084 cell growth, single and combined drugs, ICGC_MB145, cisplatin and BGB IC40 combos (AID 1671461); conditions: BT084 medulloblastoma cells, drug combinations, stronger effect = higher value;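 further: cells exposed to drugs for 96 hours; 0% = vehicle DMSO and 100% = high DMSO full killing control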
[16] = RCMB18 cell growth, single agent and combined, cisplatin and BGB IC40 combos (AID 1671462); conditions: RCMB18 medulloblastoma cells, stronger effect = higher value;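 further: cells exposed to compound for four days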
[17] = CRL1545 cell growth, single agent and combined, cisplatin and BGB IC20 combos (AID 1671464); conditions: CRL1545 osteosarcoma cells, stronger effect = higher value;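 further: cells exposed to compound for 96 hours before readout; 0% = vehicle DMSO and 100% = high DMSO killing control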
[18] = measured here: combination with BGB IC40, at 0.05 µM
[19] = measured here: with BGB IC20 combination, at 0.5 µM
[20] = measured here: with cisplatin IC20 combination, at 0.5 µM
[21] = measured here: combination with cisplatin, at 0.5 µM
[22] = measured here: combination with cisplatin, at 5 µM

## O=C(O)c1cc2cccc([N+](=O)[O-])c2[nH]1
[1]; stronger effect = lower value, cell number ratio, induced over uninduced
  fold change: 0.946 (inactive)
[1]; measured here: relative caspase fold change +Dox/-Dox
  fold change: 0.523
[1]; measured here: total cells with miR-34 induction, stronger effect = lower value
  cell count: 8560
[1]; measured here: total cells without miR-34 induction
  cell count: 9040
[2]; MELAS cybrid survival, CellTiter-Glo 48 h, stronger effect = higher value
  z-score: -0.36 (inactive)
[2]; Rieske KO mouse fibroblast survival, CellTiter-Glo 72 h
  z-score: 0.315
[3]; at 0.5 µM, stronger effect = higher value
  inhibition: -23.9% (inactive)
[3]; measured here: combination with BGB IC20, at 0.005 µM
  inhibition: -6.46%
[3]; measured here: combination with BGB IC40, at 0.005 µM
  inhibition: -31.7%
[3]; [18]
  inhibition: -15.1%
[3]; measured here: combination with cisplatin, at 0.5 µM, stronger effect = higher value
  inhibition: -30%
[3]; measured here: combination with cisplatin, at 5 µM, stronger effect = higher value
  inhibition: -50.9%
[4]; BGB combo, at 5 µM
  inhibition: -9.55%
[4]; at 0.5 µM
  inhibition: -19.2% (inactive)
[4]; cisplatin combo, at 5 µM
  inhibition: -1.64%
[4]; [19]
  inhibition: -22.3%
[4]; [20]
  inhibition: -18.1%
[4]; single agent, at 5 µM
  inhibition: -9.97%
[5]; BGB IC20 combo, at 0.005 µM
  inhibition: -35.7%
[5]; BGB IC40 combo, at 0.005 µM
  inhibition: -62.5%
[5]; BGB IC40 combo, at 0.05 µM
  inhibition: -61%
[5]; at 0.5 µM
  inhibition: -39.2% (inactive)
[5]; cisplatin combo, at 0.05 µM
  inhibition: -67.4%
[5]; cisplatin combo, at 0.5 µM
  inhibition: -58.3%
[5]; cisplatin combo, at 5 µM
  inhibition: -47.8%
[5]; measured here: 5 uM single agent, at 5 µM
  inhibition: -25.3%
[6]; at 0.5 µM
  inhibition: -25.3% (inactive)
[6]; [18]
  inhibition: -24.6%
[6]; [21]
  inhibition: -18.7%
[6]; [22]
  inhibition: -30.6%
[7]; at 0.5 µM
  inhibition: -15.9% (inactive)
[7]; measured here: with BGB IC20, at 0.5 µM
  inhibition: -41.2%
[7]; measured here: with BGB IC20, at 5 µM
  inhibition: -22.3%
[7]; measured here: with cisplatin IC20, at 0.5 µM
  inhibition: -7.91%
[7]; measured here: with cisplatin IC20, at 5 µM
  inhibition: -2.59%
[7]; single agent, at 5 µM
  inhibition: -17.2%
[8]; at 0.5 µM
  inhibition: -68.3% (inactive)
[8]; measured here: combination with BGB at IC20, at 0.5 µM
  inhibition: -23.9%
[8]; measured here: combination with cisplatin at IC20, at 0.5 µM
  inhibition: -78.8%
[9]; at 0.5 µM
  inhibition: -5.12% (inactive)
[9]; measured here: combo with BGB at IC20, at 0.5 µM
  inhibition: -8.83%
[9]; measured here: combo with cisplatin at IC20, at 0.5 µM
  inhibition: 1.4%
[10]; at 0.5 µM
  inhibition: -15.9% (inactive)
[10]; measured here: inhibition with BGB combination, at 0.05 µM
  inhibition: -35.8%
[10]; measured here: inhibition with cisplatin combination, at 0.05 µM
  inhibition: 40%
[11]; at 0.5 µM
  inhibition: -32% (inactive)
[11]; [21]
  inhibition: -28.5%
[11]; [22]
  inhibition: -29.3%
[12]; at 0.5 µM
  inhibition: -23.3% (inactive)
[12]; measured here: BGB combination, at 0.5 µM
  inhibition: -25%
[12]; measured here: BGB combination, at 5 µM
  inhibition: -42.9%
[12]; measured here: cisplatin combination, at 0.5 µM
  inhibition: -25.6%
[12]; measured here: cisplatin combination, at 5 µM
  inhibition: -40.6%
[13]; BGB combination, concentration series, at 5 µM
  inhibition: -18.8%
[13]; at 0.5 µM
  inhibition: -21.8% (inactive)
[13]; cisplatin combination, concentration series, at 5 µM
  inhibition: -8.12%
[14]
  inhibition: -16% (inactive)
[14]; measured here: combo with BGB IC20
  inhibition: -13.8%
[14]; measured here: combo with cisplatin IC20
  inhibition: -5.7%
[15]; at 0.5 µM
  inhibition: -15.5% (inactive)
[15]; cisplatin combination, at 0.5 µM
  inhibition: -11.3%
[15]; cisplatin combination, at 5 µM
  inhibition: -2.07%
[15]; measured here: BGB IC40 combination 0.05 uM, at 0.05 µM
  inhibition: -9.88%
[15]; single agent, at 5 µM
  inhibition: -23.7%
[16]; at 0.5 µM
  inhibition: -11.6% (inactive)
[16]; cisplatin combo, at 5 µM
  inhibition: 27.1%
[16]; measured here: BGB IC40 combination, at 0.05 µM
  inhibition: -14.6%
[16]; [21]
  inhibition: 5.09%
[16]; single agent, at 5 µM
  inhibition: -41.3%
[17]; at 0.5 µM
  inhibition: -22.4% (inactive)
[17]; [19]
  inhibition: -10%
[17]; [20]
  inhibition: -28.5%
[17]; single agent, at 0.05 µM
  inhibition: 22.7%
[17]; single agent, at 5 µM
  inhibition: -25.9%
